Test results from PubChem BioAssay (Tox21).
Inconclusive results are not listed. Entries that show only a call come without a potency. Activity calls are given as the source filed them. Calls come from the whole dose curve; as a rule, active = well fitted inhibition curve with a large enough effect in the signal ratio in the repeat runs (not every such curve was filed as active); inconclusive = weak or mixed curves, or effect the other way; inactive = flat fitted curve, though single readings scatter; the % refers to the signal ratio.

Test: cAMP Responsive Elements (CRE) small molecule antagonists, cell-based qHTS assay (AID 1963591)
Details: CRE-bla HEK293T, beta-lactamase FRET ratio; series mostly up to 92.4 µM
From the text: U.S. Tox21 Program National Center for Advancing Translational Sciences [NCATS] Division of Preclinical Innovation [DPI] U.S. Environmental Protection Agency [EPA] National Institutes of Environmental Health Sciences [NIEHS] National Toxicology Program [NTP] U.S. Food and Drug Administration [FDA] Tox21 Assay Overview: CREB (cyclic-AMP Responsive Element Binding Protein) is a cellular transcription factor. It binds to certain DNA sequences called cAMP Responsive Elements (CRE) and regulates the transcription of the genes. […] This cell line can be used to find agonists/antagonists of the cyclic AMP signaling pathway. The activation of the report gene under culture conditions can be detected by fluorescence intensity. This cell line has been used to screen the Tox21 10K compound library to […].
Tox21 Assay Protocol Summary: CRE-bla Hek 293T cells were suspended in assay medium (DMEM containing 10% dialyzed FBS, 0.1 mM NEAA, 1 mM sodium pyruvate and 25 mM HEPES) and dispensed at 2,000 cells/4 uL /well into 1536-well black wall/clear bottom plates using a Multidrop Combi (ThermoFisher Scientific, Waltham, MA) dispenser. After the assay plates were incubated at 37 C/5% CO2 for 18 hrs, 23 nL of compounds dissolved in DMSO, positive controls or DMSO only was transferred to the assay plate by a pintool workstation (Kalypsys, San Diego, CA), followed by addition of 1 […] uL of 1.25uM NKH477 (0.25 uM as final concentration) in assay medium using a Flying Reagent Dispenser (Aurora Discovery, San Diego, CA). The plates were incubated at 37 C and 5% CO2 for 3 hrs. Then 1 uL of LiveBLAzer B/G FRET substrate (Invitrogen, Carlsbad, CA) was added to each well using Bioraptr Flying Reagent Dispenser (FRD, Aurora Discovery, San Diego, CA). The plates were incubated at room temperature for 2 h.

| SMILES | Potency | activity change, negative = inhibition |
| --- | --- | --- |
| CCCCCOC(=O)CCCC | inactive | – |
| CCOC(=O)C1=NN(c2ccc(Cl)cc2Cl)C(C)(C(=O)OCC)C1 (stereo not given) | inactive | – |
| COc1cc(S(=O)(=O)O)c(C)cc1N=Nc1c(O)ccc2cc(S(=O)(=O)O)ccc12 | inactive | – |
| Nc1nc(Cl)nc2c1ncn2[C@@H]1O[C@H](CO)[C@@H](O)[C@@H]1F | inactive | – |
| COc1cc2c(cc1N)oc1ccccc12 | inactive | – |
| CCN(CCO)CCCC(C)Nc1ccnc2cc(Cl)ccc12 (stereo not given) | – | -1.93% [at 8.39 µM] (inactive) |
| CN(C(=O)C(Cl)Cl)c1ccc(OC(=O)c2ccco2)cc1 | inactive | – |
| NC(=O)COCCN1CCN(C(c2ccccc2)c2ccc(Cl)cc2)CC1 (stereo not given) | inactive | – |
| CCCCOc1cc(C(=O)NCCN(CC)CC)c2ccccc2n1 | inactive | – |
| CCCCCCCCC(C)=O | inactive | – |
| CCCCC(CC)COC(=O)COc1ccc(Cl)cc1Cl (stereo not given) | inactive | – |
| CC(C)CCCC(=O)O | inactive | – |
| CCOC(=O)/C=C/C(=O)OCC | inactive | – |
| OCC(O)c1ccccc1 (stereo not given) | inactive | – |
| CC(C)CCCC(C)NCCC(C)C (stereo not given) | inactive | – |
| N#C/C(=C1\SCC(c2ccccc2Cl)S1)n1ccnc1 (stereo not given) | inactive | – |
| C[Si]1(C)N[Si](C)(C)N[Si](C)(C)N1 | inactive | – |
| O=c1[nH]c(=O)c2[nH]c(=O)[nH]c2[nH]1 | – | -5.1% [at 8.39 µM] (inactive) |
| CC(=O)OC(C)=O | inactive | – |
| COc1cc2c(cc1OC)-c1cc3ccc(OC)c(OC)c3c[n+]1CC2 | inactive | – |

| SMILES | Potency | activity change, negative = inhibition |
| --- | --- | --- |
| CCN(CC)C(=O)Nc1ccc(OCC(O)CNC(C)(C)C)c(C(C)=O)c1 (stereo not given) | inactive | – |
| CCCCCCCCCCc1ccccc1 | inactive | – |
| CCOC(=O)[C@H](CCc1ccccc1)N[C@@H](C)C(=O)N1CCC[C@H]1C(=O)O | inactive | – |
| CCCCCCC/C=C/C=O | inactive | – |
| CCCCCCCCC1CO1 (stereo not given) | inactive | – |
| CN(C)[C@@H]1C(=O)C(C(=O)NCN2CCCC2)=C(O)[C@@]2(O)C(=O)C3=C(O)c4c(O)cccc4[C@@](C)(O)C3C[C@@H]12 (stereo not given in full) | inactive | – |
| CCOc1ccccc1O[C@H](c1ccccc1)[C@H]1CNCCO1 | inactive | – |
| COC(=O)C(C)O (stereo not given) | inactive | – |
| Cc1ccc2oc(CN(Cc3ccccc3)C(=O)Nc3c(F)cc(F)cc3F)c(-c3ccc(Cl)cc3)c2c1 | inactive | – |
| CC[C@H]1OC(=O)[C@H](C)[C@@H](O[C@H]2C[C@@](C)(OC)[C@@H](O)[C@H](C)O2)[C@H](C)[C@@H](O[C@@H]2O[C@H](C)C[C@H](N(C)C)[C@H]2O)[C@](C)(OC)C[C@@H](C)C(=O)[C@H](C)[C@@H](O)[C@]1(C)O | inactive | – |
| C=CC(=O)OCCOCCOCC | inactive | – |
| c1ccc([C@H]2CN3CCSC3=N2)cc1 | inactive | – |
| CCN(CC)C(C)=O | inactive | – |
| CCNS(=O)(=O)c1ccc(C)cc1 | inactive | – |
| COc1cccc([C@H](O)C2CCN(CCc3ccc(F)cc3)CC2)c1OC | inactive | – |
| O=C1OC(=O)c2cccc3cccc1c23 | inactive | – |
| Nc1cc([N+](=O)[O-])cc(Cl)c1O | inactive | – |
| CN1[C@@H]2CC[C@H]1CC(OC(=O)C(O)c1ccccc1)C2 (stereo not given in full) | inactive | – |
| CC(C)CC(C)CC(C)CC(C)COC(=O)c1ccccc1C(=O)OCC(C)CC(C)CC(C)CC(C)C (stereo not given) | inactive | – |
| O=C(O)CNC(=O)c1ccc([N+](=O)[O-])cc1 | inactive | – |
